Sampled rows, rich in hits. Any-hit rate of the full collection: about 10%.
Luciferase inh = blocks purified firefly luciferase enzyme activity. P08659. purified P. pyralis luciferase, luminescence, biochemical. Potency, µM (doses to about 115 µM), hits mostly inhibitors. 76,000 tested, 2.5% active; further: nearly all actives have a fitted effect of over 65% in size
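Cell-free enzyme assay, 10nM P. pyralis luciferase, luciferin and ATP each at 10uM. Inhibition profiled over a 6-point titration, read as luminescence.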
GPT2 inh = inhibitors of human GPT2 alanine aminotransferase. 100,000 tested, 0.25% active. Recombinant GPT2, coupled pyruvate oxidase/HRP Amplex Red fluorescence. Potency, µM (titrated, usually from 57.7 µM), for inactives: at the highest dose activity change, negative = inhibition, hits mostly inhibitors; further: nearly all actives have a fitted effect of over 60% in size
Target sequence (Q8TD30 whole entry, looked up): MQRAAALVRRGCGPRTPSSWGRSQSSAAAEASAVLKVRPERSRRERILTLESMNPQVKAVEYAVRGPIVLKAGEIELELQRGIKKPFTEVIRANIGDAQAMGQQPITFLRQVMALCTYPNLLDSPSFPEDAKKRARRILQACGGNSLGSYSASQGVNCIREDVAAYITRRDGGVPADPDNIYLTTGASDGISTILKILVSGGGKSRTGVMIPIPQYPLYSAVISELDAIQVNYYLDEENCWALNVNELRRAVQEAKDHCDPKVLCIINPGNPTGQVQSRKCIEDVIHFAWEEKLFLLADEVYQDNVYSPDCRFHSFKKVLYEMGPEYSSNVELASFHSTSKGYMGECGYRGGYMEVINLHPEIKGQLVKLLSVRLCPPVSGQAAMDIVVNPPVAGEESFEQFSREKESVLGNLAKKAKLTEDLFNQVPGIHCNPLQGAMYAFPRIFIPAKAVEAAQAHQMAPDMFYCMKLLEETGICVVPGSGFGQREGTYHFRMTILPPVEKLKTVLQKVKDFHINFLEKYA
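GPT2 10ng/uL, a-KG 250uM, L-Ala 2mM, HEPES pH7.5 + 0.0001% Tween; 30 min RT. Then Amplex mix (PO/HRP/ThPP), 30 min RT dark, fluorescence. AOA 50uM used as positive control.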
3T3 cytotox = NIH 3T3 cell cytotoxicity | NIH 3T3 viability, CellTiter-Glo ATP luminescence, 48-72 h | 94,000 tested, 4.3% active | AID 1345082 | Potency, µM (highest dose often 96.7 µM), for inactives: at the top dose activity change, negative = cytotoxicity, most hits filed as inhibitors; further: nearly all actives have a fitted effect of over 55% in size
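Viability of NIH 3T3 cells after 48 or 72 hr compound treatment at 37 °C was assessed by CellTiter-Glo, with luminescence imaged following a 10 min room-temperature step.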
HEK293 tox = kills HEK 293 cells; HEK 293 viability, ATP luminescence (CellTiter-Glo), 48-72 h; 94,000 tested, 6.6% active; AID 1345083; Potency, µM (series often up to 115 µM), for the others: at the highest dose activity change, negative = cytotoxicity, most hits filed as inhibitors; further: nearly all actives have a fitted effect of over 60% in size
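Pintool-delivered compounds were incubated with HEK 293 cells (250 cells/well) at 37 degree Celsius for 48 or 72 hr. ATP-dependent luminescence (CellTiter-Glo) then reported remaining viable cells.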
NPR1 antag = antagonists of human natriuretic peptide receptor Npr1; Potency, µM (top dose mostly 46.3 µM), inactives show top-dose activity change, negative = inhibition, usual class: inhibitors; HEK293 hNpr1 GloSensor cGMP, ANP-stimulated luminescence; P16066; 76,000 tested, 1.6% active; AID 1347048; calls by dose curve; further: nearly all actives have a fitted effect of over 60% in size
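Compound pre-incubated 30 min at room temperature on GloSensor-loaded HEK293 cells stably carrying hNpr1 and the pGS-40F cGMP biosensor. Stimulation uses hNppA at 0.1 nM final; luminescence is taken at baseline and 20 min post-agonist.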
* hit, by the source's call; i = inactive; ? = inconclusive; . = no result given; ! = not confirmed by another sample; [ ] = dose if it differs, or a comment. Unless noted, the call rests on the fitted dose curve; in most records, active means well fitted curve in the direction sought with a large enough effect; inconclusive means small, poorly fitted or top-dose-only effect, or another doubt; inactive means no such curve, though single readings can be large; an effect the other way counts as inactive or inconclusive. On the % scale 0 is the no-effect control and ±100 the full control effect; potency means the concentration at half of the fitted maximal effect.

SMILES	Luciferase inh	GPT2 inh	3T3 cytotox	HEK293 tox	NPR1 antag
CN1CCN(c2ccc(-c3nccc4c(=O)cc(N(C)C5CCOCC5)oc34)cn2)CC1	i	-7%[88.5 µM]	89µM*	i	4%[70.6 µM]
Cc1nn(-c2ccccc2)c2c1C(C1CC1)N(CC1CN(C(=O)c3ccc(F)cc3)C1)C2=O (stereo unspecified)	.	.	?	35µM*	.
CNc1nccc(N2CCC(CC(=O)NCc3ccccn3)CC2)n1	i	-11%	-8%	?	0%
CCc1nc2c(c(-c3ccc(Cl)cc3)n1)CCN(Cc1cccc3ccccc13)CC2	i	i	-23%	45µM*	0%
O=C(Nc1ccc(Cl)cc1Cl)N1CCc2[nH]c3ccc(F)cc3c2C1	i	?	?	?	-17%
O=C1N(c2ccccc2)c2ccccc2C12CCN(CC1CCCCC1)C2 (stereo unspecified)	.	i	?	?	.
COc1ccc(-c2ccc(NC(=O)c3ccccc3C)cc2)nn1	.	.	?	40µM*	.
O=C(Cc1ccc(N(Cc2cccc(F)c2)C(=O)c2ccco2)cc1)NCc1ccco1	i	-4%	?	89µM*	0%
N#Cc1ccc2nc([C@H]3CCN(Cc4ccccc4)C3)[nH]c2c1	?	3%[88.5 µM]	40µM*	50µM*	2%[70.6 µM]
CO[C@@]12[C@H](COC(N)=O)C3=C(C(=O)C(C)=C(N)C3=O)N1C[C@@H]1N[C@@H]12	.	14µM*!	.	.	.
CC(C)(C)c1nnc(NC(=O)NCc2ccncc2)s1	i	-9%	?	0%	3%
CN(C)c1ccc(CN2CC[C@H](c3nc4c(C(N)=O)cccc4[nH]3)C2)cc1	i	i	100µM*	71µM*	?
O=C(c1ccc2c(c1)OCO2)N1CCC(Cc2nc(-c3ccccc3)no2)CC1	?	2%	?	10µM*	4µM*
COc1ccc(OC)c(NC(=O)c2ccc3c(c2)N(S(=O)(=O)c2ccccc2)CC3)c1	?	?	?	?	-7%
CN1Cc2ccc(C(=O)Nc3ccc4cn[nH]c4c3)cc2OCC1=O	32µM*	4%[88.5 µM]	?	-23%[172 µM]	-2%[70.6 µM]
O=C(NCCCc1ccccc1)c1cn2cc(-c3ccc(F)cc3)sc2n1	.	-16%	20µM*	?	.
COc1ccccc1-c1ccc2ncc(Nc3ccnc(N4CCOCC4)c3)n2n1	i	i	?	?	-24%[70.6 µM]
CCc1c(C(=O)N2CCC(CO)(Cc3ccccc3)CC2)[nH]c2ccccc12	i	-3%	?	20µM*	-8%
Fc1ccc2nc([C@H]3CCN(Cc4cccs4)C3)[nH]c2c1	40µM*	-1%[88.5 µM]	?	71µM*	?
Cc1cccc(CN2CCC3(CC2)COCCN3C(=O)OCc2ccccc2)c1	i	-15%[88.5 µM]	40µM*	40µM*	-8%[70.6 µM]
O=C(Nc1ccc(F)cc1)N1Cc2[nH]cnc2C[C@H]1c1nc(-c2ccc(F)cc2)no1	?	1%[88.5 µM]	?	?	-15%[70.6 µM]
COc1ccc(N2CC3CCC(C2)N3Cc2cccc(-c3cccnc3)c2)cc1	.	6.3µM*	?	40µM*	.
CCn1ncc(N2CCCC(CC(=O)N(C)C3CCN(C)CC3)C2)cc1=O (stereo unspecified)	.	i	-4%	i	.
CN(Cc1cc(C[C@@H]2C[C@H](NC(=O)C(C)(C)C)C2(C)C)no1)c1ccccc1	i	-7%[88.5 µM]	?	89µM*	?
O=C(NC1CCCCCC1)C1CCN(c2cc(C(F)(F)F)ncn2)CC1	i	i	-29%	-31%	?
SMILES	Luciferase inh	GPT2 inh	3T3 cytotox	HEK293 tox	NPR1 antag
O=C(O)CCC(=O)N1Cc2[nH]cnc2C[C@H]1c1nc(-c2ccc(Cl)cc2)no1	71µM*	-2%[88.5 µM]	i	4%[172 µM]	5%[70.6 µM]
COC(=O)[C@@H]1Cc2c([nH]c3ccccc23)[C@H]2C[C@@H](NCc3cccs3)C[C@@H](c3ccccc3F)N21	i	1%	?	40µM*	-3%
c1cc(-c2cc(-c3ccc(N4CCOCC4)nc3)cn3cncc23)ccn1	i	i	?	?	-11%[70.6 µM]
COc1ccccc1Nc1ccnc(N2CCC(NC(=O)c3ccccc3)CC2)n1	.	0%	-10%	?	.
CN(c1cc(=O)c2ccnc(-c3ccccc3Oc3ccccc3)c2o1)C1CCOCC1	i	?	-93%[138 µM]	-29%[172 µM]	-4%[70.6 µM]
COc1ccccc1-c1nccc2c(=O)cc(N3CCOCC3)oc12	i	?	25µM*	?	1%[70.6 µM]
CN(c1ccccc1)c1cc(=O)c2ccnc(-c3ccccc3O)c2o1	i	0%[88.5 µM]	?	?	-4%[70.6 µM]
O=C(Cn1cccc1-c1nc(-c2ccc(F)cc2)no1)NCCC1=CCCCC1	i	-14%	-24%	?	-4%
COc1ccc(S(=O)(=O)NC[C@@H]2C=C(C)[C@H](CC(=O)NCc3ccc(C#N)cc3)C[C@H]2C(C)C)cc1	i	-7%	25µM*	?	-9%
CNC(=O)c1ccc(CC2CCN(C(C)=O)CC2)cc1	i	-8%	-27%	-26%	6%
COc1ccccc1-c1cc(C(=O)NCc2c(C)cc(C)[nH]c2=O)c2c(c1)N(C)CCO2	i	-7%[88.5 µM]	?	89µM*	-11%[70.6 µM]
COC(=O)C1(C)CCCC2(C)c3ccc(C(C)C)cc3C(O)C(O)C12 (stereo unspecified)	.	i	.	.	.
CC1=C[C@@H](CN2CCN(c3ccccn3)CC2)[C@H](C(C)C)C[C@H]1Cc1nnc(C)o1	i	-6%[88.5 µM]	?	?	7%[70.6 µM]
COc1ccc(-c2cc(-c3cccc(C(N)=O)c3)cn3cncc23)cc1	i	-17%[88.5 µM]	40µM*	?	-15%[70.6 µM]
CC(=O)N1CCC(Cc2ccc(C(=O)N3CCCCC3CN3CCCCC3)cc2)CC1 (stereo unspecified)	.	-11%	-18%	-6%	.
COc1cccc(-c2c(C(=O)NCCc3ccc(Cl)cc3)nc3sccn23)c1	.	i	?	?	.
CN(Cc1ccc(F)cc1)Cc1ccc(-c2ccccc2)cc1	i	-5%[88.5 µM]	-9%[138 µM]	0%[172 µM]	0%[70.6 µM]
O=[N+]([O-])c1cccc(-c2noc([C@@H]3C[C@@H](O)CN3Cc3ncc[nH]3)n2)c1	i	-8%[88.5 µM]	-20%[174 µM]	-17%[172 µM]	3%[70.6 µM]
COc1cc(-c2cc(-c3ccccc3)nc3c(C)noc23)ccn1	i	4%[88.5 µM]	?	-27%[172 µM]	-19%[70.6 µM]
CN(Cc1ccc(-c2ccccc2)cc1)Cc1nccs1	45µM*	i	?	?	10µM*
c1ccc2c(N3CCN(Cc4cc5n(n4)CCNC5)CC3)nsc2c1	i	-20%	?	40µM*	4%
